Laboratory results: paper PMC9574860, “Chemical Toolkit for PARK7: Potent, Selective, and High-Throughput” (Journal of Medicinal Chemistry, 2022)
The campaign covered roughly 7,900 compounds. About 400 (5.1%) showed an effect of 50% or more. The entries come from a sample that favours strong results as a whole.

Molecular target: Parkinson's disease protein 7 (PARK7/DJ1) (human, UniProt Q99497)
Test: primary screen, percent inhibition; read as competition with a fluorescent probe by fluorescence polarization; higher = more effect of the substance
Settings: 100 µM
Method: The screen was conducted using the conditions as described above in 1536-well plates (Corning 3724) with a reaction volume of 8 μL per well. The compound library containing 7887 covalent fragments was purchased at Enamine Ltd. and received as 100 mM DMSO stocks in 384 well LDV Echo plates (Labcyte LP-0200). Stock solutions of 0.26 μM PARK7 and 80 nM JYQ-107 were prepared. Using a Labcyte Echo550 acoustic dispenser, 8 nL of the DMSO stock solution of the library compounds was transferred from the source plates into the empty 1536-well screening plates to obtain a 100 μM final compound concentration. Next, PARK7 (6 μL, final concentration 0.2 μM) was dispensed using a Biotek MultiflowFX liquid dispenser and incubated for 2 h, followed by dispensing the probe JYQ-107 (2 μL, final concentration 20 nM). After 2 h incubation, the FP signal was recorded on a BMG Labtech PHERAstar plate reader (λex/em 480/520 nm). The relative loss of FP signal compared with reference controls was used to calculate the remaining enzyme activity.

Parkinson's disease protein 7 (PARK7/DJ1), sequence (Q99497 whole entry, looked up): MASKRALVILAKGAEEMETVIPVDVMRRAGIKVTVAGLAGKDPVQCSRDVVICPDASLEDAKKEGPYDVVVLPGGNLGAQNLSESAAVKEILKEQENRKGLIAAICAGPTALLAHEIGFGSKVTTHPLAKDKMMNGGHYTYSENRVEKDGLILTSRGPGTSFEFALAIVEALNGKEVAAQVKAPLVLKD

Point of comparison: O=C(CCl)Nc1ccc2[nH]c(C(F)(F)F)nc2c1, Inhibition % 45%. Against it:
- Cl.Cl.O=C(O)C1CCN(C(=O)C=Cc2nc3ccccc3s2)C1 (centres unmarked) — lower, 9.53%
- C=CC(=O)NC[C@H]1CC[C@H](c2ccccc2)O1 — lower, 2.73%
- Cn1c(=O)c2c(ncn2CCS(=O)(=O)F)n(C)c1=O — lower, 7.95%
- CC(C)Cc1ccc(C(C)NC(=O)CCl)cc1 (centres unmarked) — lower, 9.76%
- CS(=O)(=O)OCC1(C#N)CCCCC1 — lower, 8.05%
- CCCC(=O)NC1CCCN(c2ccc(C#N)nc2)C1 (centres unmarked) — lower, 5.26%
- NC(=O)CCN(C(=O)CCl)c1ccccc1 — higher, 67.4%
- N#CCCN(C(=O)CCl)c1ccccc1 — lower, 14.9%
- NC(=O)CCN(C(=O)CCl)c1ccc(F)cc1 — lower, 37.5%
- C=CC(=O)NCc1cnn2ccccc12 — lower, 19.8%
- C=CC(=O)Nc1cnn2ccccc12 — higher, 97%
- C=CC(=O)Nc1cc2ccccn2n1 — lower, 30.2%
- C=CC(=O)NCc1noc2c1CCCC2 — lower, 4.47%
- CC(C)c1nc2c(n1C)CCN(c1cccnc1C#N)C2 — higher, 87%
- N#Cc1ncccc1N1CCC=C(F)C1 — lower, 20.1%
- N#Cc1ncccc1N1CCc2ccccc2C1 — lower, 26.9%
- C=CC(=O)NCc1ccc(CN2CCCCCC2)cc1 — lower, 13.2%
- O=C(CCl)c1ccc(F)c(F)c1 — lower, 22.1%
- O=C(CCl)c1ccc(F)c(C(=O)CCl)c1 — higher, 100%
- O=C(CCl)c1ccc(F)c(Cl)c1 — higher, 99.2%
- Cc1cc(C(=O)CCl)ccc1F — lower, 24.6%
- CC(NC(=O)Cn1cnc(C#N)n1)c1ccc(F)cc1F (centres unmarked) — lower, 1.26%
- N#CN(Cc1ccno1)c1ccc(F)cc1 — lower, 15.5%
- C=CC(=O)Nc1cc(F)ccc1C — lower, 3.57%
- CC1CCCCC1NC(=O)Cn1cnc(C#N)n1 (centres unmarked) — lower, 5.45%
- O=C(O)[C@H]1CCCN1C(=O)C=Cc1ccccc1F — lower, 8.2%
- O=C(CCl)N1CCCC2CCCCC21 (centres unmarked) — lower, 14.1%
- O=C(CCl)C1CCCN1C(=O)C(F)(F)F (centres unmarked) — higher, 80.8%
- NC(=O)C1CCCCN1C(=O)CCl (centres unmarked) — lower, 12.3%
- CC1(C)CCC(OS(C)(=O)=O)CC1 — lower, 16.9%
- CC(=O)NCCc1cc(C(=O)CCl)ccc1F — higher, 83.3%
- CSc1cc(C(=O)CCl)ccc1NC(C)=O — lower, 5.59%
- CSc1ccc(C(=O)CCl)cc1NC(C)=O — lower, 37.7%
- CC(=O)NCCc1ccc(C(=O)CCl)cc1F — higher, 81.3%
- O=C(CCl)NCCc1ccc(Cl)cc1Cl — lower, 23.1%
- Cc1nc(C=CC(=O)N2CCc3sccc3C2)cs1 — lower, 4.01%
- O=C(CCl)Nc1nc2c(F)c(F)c(F)cc2s1 — lower, -4.93%
- COc1ccc(N2CCN(CC3CO3)CC2)cc1 (centres unmarked) — lower, 12.9%
- N#CC1CC2(CC(=O)N2)C1 (centres unmarked) — lower, 5.93%
- Cc1ccc2cccc(OC(=O)N3CCCC3)c2n1 — lower, 13.5%
- O=C(O)CC1CC(=O)N1 (centres unmarked) — higher, 65.7%
- O=C1CC(Cc2ccccc2)N1 (centres unmarked) — lower, 3.33%
- O=C1CC(c2ccccc2)N1 (centres unmarked) — lower, 7.05%
- Cc1nc(C#N)c(N)nc1Cl — lower, 10.2%
- Oc1ccnc(S)n1 — lower, 2.99%
- Cc1ccc2ccccc2c1B(O)O — lower, 0.986%
- COc1ccccc1NS(=O)(=O)C=Cc1ccccc1 — lower, 7.7%
- O=S(=O)(C=Cc1ccccc1)Nc1ccc(F)c(F)c1 — lower, 1.18%
- Cc1ccc(C=CS(=O)(=O)Nc2cnn(CCO)c2)cc1 — lower, 14.7%
- O=S(=O)(F)c1ccc(S(=O)(=O)Nc2ccnnc2)cc1 — lower, 8.23%
- COc1ccc(NS(=O)(=O)C=Cc2ccccc2)cc1 — lower, 1.18%
- COc1ccc(NS(=O)(=O)c2ccc(S(=O)(=O)F)cc2)cn1 — higher, 100%
- Cc1cc(NS(=O)(=O)C=Cc2ccccc2)ccn1 — lower, 29.4%
- CN(C)c1ccc(NS(=O)(=O)C=Cc2ccccc2)cn1 — higher, 69.9%
- N#Cc1ccc(NS(=O)(=O)C=Cc2ccccc2)cc1 — lower, 10.5%
- COc1ccc(NS(=O)(=O)C=Cc2ccccc2)cn1 — higher, 59.9%
- CCn1cc(NS(=O)(=O)C=Cc2ccccc2)cn1 — higher, 81.4%
- O=C(CCl)NCc1ccc(C(=O)N2CCOCC2)cc1 — lower, 19.5%
- C=CC(=O)NC1C2CCOC2C12CCCC2 (centres unmarked) — lower, 5.2%
- C=CC(=O)N1CCOCC(C)C1 (centres unmarked) — lower, 6.12%
- O=C1SCCN1CN1CCC(c2ccccc2)CC1 — lower, 11.7%
